Source: PubChem
Most compounds without a hit are left out; they make up all but 1.6% or so of the library.
KCNQ2 pot: KCNQ2 (rat) channel potentiation; hit rate 0.54% among 310,000; B-score at 10 µM; CHO-K1 KCNQ2, FluxOR thallium flux fluorescence; hits give high values; O88943;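 active means fluorescence ratio B-score at least 3 SD of library B-scores, with initial fluorescence B-score within 3 of them, cut at about 5.3 in these data; same plate scores as AID 2156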;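 further: B-score of peak minus minimum over baseline fluorescence ratio after K+ and Tl+ stimulus; positive B-score means potentiation of KCNQ2 with more thallium influx and brighter signal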
KCNQ2 inh: blocks the rat KCNQ2 potassium channel; AID 2156; B-score at 10 µM; CHO-K1 KCNQ2, FluxOR thallium flux, 20 min; hits give low values; hit rate 1.1% among 310,000;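 active means fluorescence ratio B-score at most minus 3 library SDs, with starting brightness B-score within 2 library SDs, cut at about -5.5 in these data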
The depositor's hits bear a star; i = inactive; . = not tested or not shown.

SMILES	KCNQ2 pot	KCNQ2 inh
COc1ccc(CNC(=O)CCCC(=O)n2nc(C)c3ccccc32)cc1	0.18	i
O=C(CC1SC(=Nc2ccccc2)N(CCc2c[nH]c3ccccc23)C1=O)Nc1ccccc1F (configuration not stated)	-6.69	-6.69*
OCC1(CCOc2ccccc2)CCN(Cc2ccncc2)CC1	.	i
CCCn1c(SCC(=O)Nc2ccccc2-c2ccccc2)nnc1-c1ccoc1C	-5.8	-5.8*
CC1CCN(C(=O)CCNS(=O)(=O)c2ccccc2)CC1	0.15	i
C[C@@H]1CN(C(=O)c2nc3ccc(Cl)cn3c2CNCC[C@@H]2C[C@@H]3C=C[C@H]2C3)C[C@H](C)O1	.	i
Cc1cccc(-c2cc(C(=O)Nc3c(C)n(C)n(-c4ccccc4)c3=O)c3ccccc3n2)c1	-5.9	-5.9*
CC(C)CNC(=S)NC(=O)c1ccc(F)cc1	1.66	i
O=Cc1ccc(C(=O)OCC(=O)Nc2ccc(F)cc2F)cc1	0.88	i
Cc1c(C)n(CCN(C)C)c2ccc(C(=O)OCCN(C)C)cc12	2.14	i
O=C(CCCCn1c(=O)[nH]c2ccsc2c1=O)NCCc1ccccc1	1.17	i
CC(C)(Oc1ccc(Cl)cc1)C(=O)NCC1CCCO1 (configuration not stated)	0.77	i
CCc1ccc(CN(C)C(=O)c2cc(=O)c3ccccc3o2)cc1	.	i
Cc1cccc(C=Nc2ccc3c4c(cccc24)CC3)c1O	.	i
COc1ccc(NC(=O)C(=O)NNC(=O)C(C)Oc2ccc(Cl)cc2Cl)cc1 (configuration not stated)	20.1*	i
CCOC(=O)N1C2C=C(C)[C@@H]2[C@@H]2CC(=O)N21 (some centres not stated)	0.2	i
COc1ccc(CCC(C)NCc2ccccc2OC)cc1 (configuration not stated)	1.04	i
COc1ccccc1C(=O)N(CCN(C)C)c1nc2cc(C)cc(C)c2s1	.	i
Cc1onc(-c2c(Cl)cccc2Cl)c1C(=O)c1ccc(F)cc1	6.76*	i
COc1ccccc1C1CC(c2cccs2)=Nc2ccccc2S1 (configuration not stated)	.	i
CC1CC(C)(C)N(C(=O)CSc2ccc(-c3ccc(F)cc3)nn2)c2ccccc21 (configuration not stated)	-5.67	-5.67*
CCCN(CCC)C(=O)c1cc(S(=O)(=O)N2CCCCC2)c[nH]1	1.01	i
CCc1nnc(NC(=O)C2=CCN(S(=O)(=O)c3ccc(F)cc3)CC2)s1	0.46	i
Cc1ccccc1OCC(=O)Nc1ccc(C)c(S(=O)(=O)N2CCCCCC2)c1	-6.07	-6.07*
CCOc1ccc(NC(=O)NNC(=O)C(C)Oc2ccccc2OC)cc1 (configuration not stated)	0.62	i
SMILES	KCNQ2 pot	KCNQ2 inh
CCOC(=O)C1=C(c2ccccc2)NC(SCC(=O)Nc2cccc(C)c2)=C(C#N)C1c1ccco1 (configuration not stated)	0.16	i
Cc1sc2nc(CN3CCN(c4ccc(O)cc4)CC3)[nH]c(=O)c2c1C	0.07	i
Cc1cc(O)ccc1N1C(=O)c2cccc3cc([N+](=O)[O-])cc(c23)C1=O	.	i
COC(=O)c1ccc(N2CCN(C)CC2)c(NC(=O)c2sc3ccccc3c2Cl)c1	.	i
O=C(Nc1cccc(S(=O)(=O)N2CCCCC2)c1)c1ccc([N+](=O)[O-])o1	8.51*	i
Cc1ccc(C(=O)c2ccc(C)cc2)cc1	.	i
CCN1CCN(CCNC(=O)c2ccc(CS(=O)c3ccc(Br)cc3)o2)CC1 (configuration not stated)	5.61*	i
N#Cc1ccc(CSc2nnc(COc3ccccc3)n2-c2ccccc2)cc1	-5.61	-5.61*
CCN(c1ccc(OC)cc1)S(=O)(=O)N1CCCC(C(=O)NCc2cccc(C)c2)C1 (configuration not stated)	-6.37	-6.37*
C/C(=N\Nc1ccc(C(=O)O)cc1)c1ccc2c(c1)Nc1ccccc1S2	5.35*	i
CC(=O)N1CCN(c2ccccc2NC(=O)COc2ccccc2C)CC1	.	i
Cn1c(N)c(C(=O)COC(=O)CCCOc2ccc(Cl)cc2Cl)c(=O)n(C)c1=O	2.78	i
CCOC(=O)C1CCN(C(=O)c2cccc(Cl)c2)CC1	0.56	i
O=C(CSc1ccccc1C(=O)O)c1ccc(Cl)cc1	1.01	i
O=C(CSc1nc2ncccc2[nH]1)c1cccc([N+](=O)[O-])c1	.	i
O=C(NCc1csc(-c2ccccc2)n1)c1cc(F)cc2c1OCOC2	-6.11	-6.11*
CCc1ccc2c(CN3CCc4ccccc43)cc(=O)oc2c1	-5.61	-5.61*
O=C(COc1ccc([N+](=O)[O-])cc1)N(Cc1ccccc1)Cc1ccccc1	-5.76	-5.76*
CCN(CC)c1ccc2cc(S(=O)(=O)c3ccc(Cl)cc3)c(=O)oc2c1	-6.19	-6.19*
COc1ccc(CC(=O)NCc2nnc(SCCOc3ccccc3)n2C)cc1	.	i
O=C(Sc1cccc2cccnc12)c1ccccc1Br	-6.18	-6.18*
Cc1cc(NC(=O)C(C)SCC(=O)Nc2ccc(Br)cc2Br)no1 (configuration not stated)	1.48	i
N#CCc1ccc(OC(=O)c2cccnc2Cl)cc1	0.11	i
CCCCNC(=O)CNC(=S)N(Cc1ccc(C)cc1)Cc1ccco1	0.59	i
COc1ccc(-c2cc(C(F)(F)F)nc(N3CCN(c4ccc(F)cc4)CC3)n2)cc1OC	0.7	i
SMILES	KCNQ2 pot	KCNQ2 inh
Cc1ccccc1Cn1c(CN2CCc3ccccc3C2)nc2c1c(=O)n(C)c(=O)n2C	-6.13	-6.13*
OC1(Cc2cc(-c3ccccc3)no2)CCN(CCCc2ccccc2)CC1	0.77	i
COc1cccc(CNC(=O)CCC2CCCN(C(=O)c3cc4ccccc4o3)C2)c1 (configuration not stated)	-6.42	-6.42*
CCCN(CCC)C(=O)Cn1c(=O)n(CCCCCC(=O)Nc2ccccc2)c(=O)c2sccc21	1.48	i
COc1ccc(-n2c(=O)c3ccccc3n(Cc3ccccc3F)c2=O)cc1OC	.	i
CC(C)CCC1(C)NC(=O)N(CC(=O)c2ccc[nH]2)C1=O (configuration not stated)	1.4	i
Cc1nc2c(-c3ccc(F)cc3)c(C)nn2c(C)c1CCC(=O)N1CCC(Cc2ccccc2)CC1	-6.06	-6.06*
Cc1cc(C)c(NC(=O)CSc2nnc(CNC(=O)c3ccco3)o2)c(C)c1	1.4	i
Cc1cccc(N(CC(=O)NC2CCCC2)C(=O)CCC(=O)Nc2ccccn2)c1	.	i
CCC1(c2ccccc2)NC(=S)N(c2ccc(C)cc2)N1 (configuration not stated)	13*	i
O=C(CSc1nc(-c2ccco2)cc(C(F)(F)F)n1)N1CCN(c2ccc(Cl)cc2)CC1	3.02	i
COc1ccc(-c2cc(=O)oc3c(O)c(O)ccc23)cc1	1.4	i
CC(=O)N/N=c1\sc2ccccc2n1C	0.49	i
COc1ccc(-c2cc(C(=O)Nc3cc(Br)ccc3O)no2)cc1	.	i
CN1CCN(C(=O)/C(=C\c2ccccc2)c2ccccc2)CC1	1.39	i
